Source: the supplement of paper PMC11732987, “Enantioselective OTUD7B fragment discovery through chemoproteomics screening and high-throughput optimisation” (Communications Chemistry, 2025)

How the values were obtained:
Experiment in all cases: log2 ratio of Biotin-Ahx-Ub-VS probe labelling (fragment/DMSO); higher = less target engagement (more negative = stronger competition), active = hit call of the paper (q ≤ 0.05, log2 ratio ≤ -1)
Settings in all cases: compound concentration: 200 uM; treatment time: 3 h
OTUD6B = biological target: T1, OTUD6B (UniProt Q8N6M0)
T1 sequence (whole entry): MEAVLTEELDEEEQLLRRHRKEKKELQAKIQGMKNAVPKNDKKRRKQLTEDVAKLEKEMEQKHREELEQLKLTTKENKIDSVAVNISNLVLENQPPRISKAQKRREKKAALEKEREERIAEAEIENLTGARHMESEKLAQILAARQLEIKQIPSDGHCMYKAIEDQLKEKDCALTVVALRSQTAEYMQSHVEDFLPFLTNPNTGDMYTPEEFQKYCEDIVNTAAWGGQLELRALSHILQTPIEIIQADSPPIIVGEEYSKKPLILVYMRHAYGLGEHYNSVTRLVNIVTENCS
Outline: (§1)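 Labelled DUBs from HEK293T lysate were NeutrAvidin-enriched, digested with LysC and trypsin, and run by diaPASEF LC-MS/MS. Before that, each 495 µg sample in Tris/CHAPS/IGEPAL buffer with protease inhibitors was treated in triplicate with fragment at 200 µM or vehicle for 3 h, then with Biotin-Ahx-Ub-VS at 0.5 µM final for 1 h. Values are average log2 ratios of fragment over vehicle by unpaired t-test, based on global-median-normalised Spectronaut label-free quantities from proteins with ≥2 unique peptides.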

OTUD7B = biological target: T2, OTUD7B (UniProt Q6GQQ9)
T2 sequence (whole entry): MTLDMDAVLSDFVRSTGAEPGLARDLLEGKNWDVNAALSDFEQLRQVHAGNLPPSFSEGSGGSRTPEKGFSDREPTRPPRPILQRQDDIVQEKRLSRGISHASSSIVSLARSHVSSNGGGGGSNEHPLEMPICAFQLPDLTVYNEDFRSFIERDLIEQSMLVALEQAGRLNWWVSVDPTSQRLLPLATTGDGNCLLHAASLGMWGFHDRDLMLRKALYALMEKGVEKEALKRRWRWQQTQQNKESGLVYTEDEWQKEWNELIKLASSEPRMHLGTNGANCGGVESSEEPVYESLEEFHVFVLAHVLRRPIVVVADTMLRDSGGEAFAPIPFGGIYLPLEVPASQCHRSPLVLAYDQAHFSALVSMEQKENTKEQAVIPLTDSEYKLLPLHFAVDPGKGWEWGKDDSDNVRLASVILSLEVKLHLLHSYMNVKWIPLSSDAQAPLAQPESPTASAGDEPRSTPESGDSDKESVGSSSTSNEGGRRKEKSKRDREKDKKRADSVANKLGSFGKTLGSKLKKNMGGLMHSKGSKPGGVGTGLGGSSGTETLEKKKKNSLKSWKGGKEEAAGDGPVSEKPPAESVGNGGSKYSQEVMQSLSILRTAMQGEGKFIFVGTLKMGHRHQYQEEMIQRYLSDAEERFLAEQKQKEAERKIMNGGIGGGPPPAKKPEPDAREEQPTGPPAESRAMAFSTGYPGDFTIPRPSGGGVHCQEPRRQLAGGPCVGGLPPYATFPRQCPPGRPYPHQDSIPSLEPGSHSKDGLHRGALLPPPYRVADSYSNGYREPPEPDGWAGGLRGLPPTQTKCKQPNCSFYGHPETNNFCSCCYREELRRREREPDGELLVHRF
Outline: as §1

PRPF8 = PRPF8 (UniProt Q6P2Q9)
Outline: as §1

PSMD7 = biological target: T3, PSMD7 (UniProt P51665)
T3 sequence (whole entry): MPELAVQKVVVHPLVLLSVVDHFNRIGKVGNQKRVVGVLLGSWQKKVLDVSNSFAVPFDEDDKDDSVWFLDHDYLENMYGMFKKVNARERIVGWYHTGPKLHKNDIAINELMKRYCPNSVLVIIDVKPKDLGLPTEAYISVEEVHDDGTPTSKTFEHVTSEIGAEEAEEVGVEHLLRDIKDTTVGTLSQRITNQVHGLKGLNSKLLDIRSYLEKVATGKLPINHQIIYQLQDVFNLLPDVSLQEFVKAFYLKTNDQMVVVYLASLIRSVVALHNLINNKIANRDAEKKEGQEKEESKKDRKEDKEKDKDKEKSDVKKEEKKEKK
Outline: as §1

UCHL1 = UCHL1 (UniProt P09936)
Outline: as §1

UCHL3 = biological target: T4, UCHL3 (UniProt P15374)
T4 sequence (whole entry): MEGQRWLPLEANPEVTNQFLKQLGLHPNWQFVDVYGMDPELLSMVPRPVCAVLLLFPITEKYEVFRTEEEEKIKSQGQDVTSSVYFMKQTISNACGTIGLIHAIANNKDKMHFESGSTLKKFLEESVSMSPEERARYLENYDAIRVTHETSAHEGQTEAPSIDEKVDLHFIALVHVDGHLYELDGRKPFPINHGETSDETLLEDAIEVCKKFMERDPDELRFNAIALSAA
Outline: as §1

UCHL5 = biological target: T5, UCHL5 (UniProt Q9Y5K5)
T5 sequence (whole entry): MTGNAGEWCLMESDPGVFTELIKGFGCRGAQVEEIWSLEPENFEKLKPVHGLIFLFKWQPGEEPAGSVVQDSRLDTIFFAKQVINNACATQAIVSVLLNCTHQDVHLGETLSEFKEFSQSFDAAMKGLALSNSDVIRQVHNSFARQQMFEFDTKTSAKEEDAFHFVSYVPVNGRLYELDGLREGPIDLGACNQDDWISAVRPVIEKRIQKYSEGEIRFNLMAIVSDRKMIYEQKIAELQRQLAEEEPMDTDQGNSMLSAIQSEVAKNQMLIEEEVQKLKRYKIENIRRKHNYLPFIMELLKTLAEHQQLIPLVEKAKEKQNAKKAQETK
Outline: as §1

USP10 = USP10 (UniProt Q14694)
Outline: as §1

USP15 = biological target: T6, USP15 (UniProt Q9Y4E8)
T6 sequence (whole entry): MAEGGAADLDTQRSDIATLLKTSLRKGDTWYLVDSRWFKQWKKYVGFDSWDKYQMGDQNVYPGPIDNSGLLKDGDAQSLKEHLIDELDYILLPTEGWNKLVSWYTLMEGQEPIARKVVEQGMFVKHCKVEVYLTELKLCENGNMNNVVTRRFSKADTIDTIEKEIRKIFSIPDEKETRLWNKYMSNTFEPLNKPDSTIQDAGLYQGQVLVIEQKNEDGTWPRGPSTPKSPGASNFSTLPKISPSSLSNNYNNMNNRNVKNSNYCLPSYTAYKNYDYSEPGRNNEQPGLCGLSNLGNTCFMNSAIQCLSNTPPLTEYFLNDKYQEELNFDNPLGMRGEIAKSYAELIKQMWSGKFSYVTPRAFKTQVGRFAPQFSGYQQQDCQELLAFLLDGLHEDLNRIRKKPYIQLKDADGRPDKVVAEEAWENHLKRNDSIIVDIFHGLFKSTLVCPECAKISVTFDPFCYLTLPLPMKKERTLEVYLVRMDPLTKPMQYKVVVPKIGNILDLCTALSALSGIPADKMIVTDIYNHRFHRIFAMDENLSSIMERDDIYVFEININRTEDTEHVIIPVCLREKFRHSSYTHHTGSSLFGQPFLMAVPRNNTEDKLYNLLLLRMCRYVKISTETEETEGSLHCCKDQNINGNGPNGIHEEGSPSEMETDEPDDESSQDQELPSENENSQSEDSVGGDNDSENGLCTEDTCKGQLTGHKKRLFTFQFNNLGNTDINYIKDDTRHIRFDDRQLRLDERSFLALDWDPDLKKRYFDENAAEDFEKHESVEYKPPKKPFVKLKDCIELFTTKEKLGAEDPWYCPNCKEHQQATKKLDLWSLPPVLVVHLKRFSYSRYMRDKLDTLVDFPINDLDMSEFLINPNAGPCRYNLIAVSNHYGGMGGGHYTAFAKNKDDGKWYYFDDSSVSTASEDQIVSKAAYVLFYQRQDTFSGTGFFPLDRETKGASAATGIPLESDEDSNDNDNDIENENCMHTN
Outline: as §1

Measured: log2 ratio of Biotin-Ahx-Ub-VS probe labelling

UCHL1, sequence (P09936 whole entry, looked up): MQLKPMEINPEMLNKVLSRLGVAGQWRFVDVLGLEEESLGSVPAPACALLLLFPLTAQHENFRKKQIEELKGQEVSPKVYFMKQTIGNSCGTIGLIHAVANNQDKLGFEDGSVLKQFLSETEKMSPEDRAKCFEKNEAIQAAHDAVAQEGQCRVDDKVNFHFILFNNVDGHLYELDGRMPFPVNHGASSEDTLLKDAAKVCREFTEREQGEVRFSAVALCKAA
USP10, sequence (Q14694 whole entry): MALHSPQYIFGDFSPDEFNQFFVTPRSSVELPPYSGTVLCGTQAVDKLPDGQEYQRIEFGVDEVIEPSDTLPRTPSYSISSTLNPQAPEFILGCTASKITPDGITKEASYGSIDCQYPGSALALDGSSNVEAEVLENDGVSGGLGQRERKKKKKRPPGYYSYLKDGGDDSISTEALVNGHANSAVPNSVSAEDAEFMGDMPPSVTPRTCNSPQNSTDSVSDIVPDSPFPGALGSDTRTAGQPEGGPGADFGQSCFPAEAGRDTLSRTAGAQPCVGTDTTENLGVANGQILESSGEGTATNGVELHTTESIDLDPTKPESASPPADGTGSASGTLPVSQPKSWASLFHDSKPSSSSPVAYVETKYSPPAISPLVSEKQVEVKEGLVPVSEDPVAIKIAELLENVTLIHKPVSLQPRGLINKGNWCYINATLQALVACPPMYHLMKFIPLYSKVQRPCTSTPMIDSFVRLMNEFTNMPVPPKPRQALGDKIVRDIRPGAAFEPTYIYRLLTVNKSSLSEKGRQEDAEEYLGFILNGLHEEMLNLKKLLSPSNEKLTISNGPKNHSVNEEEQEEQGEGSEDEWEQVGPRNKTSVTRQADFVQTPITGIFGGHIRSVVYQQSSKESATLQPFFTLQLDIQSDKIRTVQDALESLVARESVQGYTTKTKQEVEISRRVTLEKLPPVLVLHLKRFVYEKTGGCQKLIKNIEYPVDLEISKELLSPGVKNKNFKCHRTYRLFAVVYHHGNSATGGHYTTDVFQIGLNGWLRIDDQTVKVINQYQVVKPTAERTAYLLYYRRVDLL

O=C(CCl)N1CCOC(c2cccc(F)c2)C1 (centres undefined)
inactive: OTUD6B -0.268 | PRPF8 -0.107 | PSMD7 -0.115 | UCHL3 0.156 | UCHL5 -0.463 | USP10 -0.284 | USP15 -0.387
active: OTUD7B -1.75 | UCHL1 -1.68
